# Data reported in PubChem BioAssay (NCATS).
# Records with an inconclusive call do not appear. Entries that show only a call come without a potency. Values without a mark were called inactive. The source made the active and inactive calls. The call rests on the fitted dose curve; in most records, active means well fitted curve in the direction sought with a large enough effect; inconclusive means small, poorly fitted or top-dose-only effect, or another doubt; inactive means no such curve, though single readings can be large; an effect the other way counts as inactive or inconclusive.
# What was measured:
# [1] = target: Aldehyde dehydrogenase, mitochondrial (Homo sapiens) (UniProt P05091); assay: qHTS for Inhibitors of the Aldehyde Dehydrogenase Family (ALDH2) Primary screen (AID 2061308); further: nearly all actives have a fitted effect of over 55% in size
# [2] = target: Retinaldehyde dehydrogenase 3 (Homo sapiens) (UniProt P47895); assay: qHTS for Inhibitors of the Aldehyde Dehydrogenase Family (ALDH1A3) Primary screen (AID 2061315)
Structure (SMILES),Potency [1],Potency [2],"activity change, negative = inhibition [1]","activity change, negative = inhibition [2]"
CC1OC(OC2CCC3(C)C(CCC4(C)C3C=CC35OCC6(CCC(C)(C)CC63)CCC45C)C2(C)CO)C(OC2OC(CO)C(O)C(O)C2O)C(O)C1OC1OC(CO)C(O)C(O)C1O (configuration not stated),inactive,inactive,–,–
O=C1CCC(=O)N(O)CCCCCNC(=O)CCC(=O)N(O)CCOCCNC(=O)CCC(=O)N(O)CCCCCN1,inactive,inactive,–,–
CCn1cc(NC(=S)Nc2cc(Cl)ccc2OC)c(C(N)=O)n1,inactive,inactive,–,–
CC(C)(O)C(O)C(=O)OCc1ccc(O[C@@H]2O[C@H](CO)[C@@H](O)[C@H](O)[C@H]2O)cc1 (some centres not stated),inactive,inactive,–,–
Nc1nc(NC2CC2)cc(-c2cccc(Cl)c2Cl)n1,inactive,inactive,–,–
CC1C2=CC(=O)OC2(O)CC2C1C(O)CC1C(C)(CO)CCCC21C (configuration not stated),inactive,inactive,–,–
CC(=O)N1CCN(C(=O)Cc2ccc(Nc3ncc(F)c(Nc4ccc(C(=O)Nc5ccccc5Cl)cc4)n3)cc2)CC1,inactive,inactive,–,–
CC1(C)OC(=O)C=C[C@@]2(C)C1CC(=O)[C@]1(C)C2CC[C@@]2(C)[C@H](c3ccoc3)OC(=O)[C@H]3O[C@]321 (some centres not stated),inactive,inactive,–,–
O=C(O)Cc1cc(I)c(Oc2ccc(O)c(I)c2)c(I)c1,inactive,inactive,–,–
CC(=O)OC1C(O)CC(O[C@@H]2O[C@H](CO)[C@@H](O)[C@H](O)[C@H]2O)C2CCC3C(=O)OC(c4ccoc4)CC3(C)C21 (some centres not stated),inactive,inactive,–,–
O=C(O)Cc1cccc(-c2cc(CCCCCCc3ccc(O[C@H]4O[C@H](CO)[C@@H](O)[C@H](O)[C@@H]4O)c(-c4cccc(CC(=O)O)c4)c3)ccc2O[C@H]2O[C@H](CO)[C@@H](O)[C@H](O)[C@@H]2O)c1,–,–,-4.79% [at 0.464 µM],-13.7% [at 0.464 µM]
